Measured values reported in article PMC4336329 (PLoS ONE, 2015).
Out of some 310,000 compounds screened, about 14,000 (4.5%) showed an effect of 50% or more. Effects have a minus sign here. The sample holds strong results, similar compounds and a random draw of the others, so the mix is not that of the screen.

These molecules were tested against human ether-à-go-go-related gene (hERG) potassium channel (human, UniProt Q12809) (assay: primary screen, population patch clamp on CHO cells stably expressing hERG; higher = less effect of the substance).
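Further: peak tail current of the secondary pulse compared with the same well before compound.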

Chain of human ether-à-go-go-related gene (hERG) potassium channel (Q12809 whole entry, looked up): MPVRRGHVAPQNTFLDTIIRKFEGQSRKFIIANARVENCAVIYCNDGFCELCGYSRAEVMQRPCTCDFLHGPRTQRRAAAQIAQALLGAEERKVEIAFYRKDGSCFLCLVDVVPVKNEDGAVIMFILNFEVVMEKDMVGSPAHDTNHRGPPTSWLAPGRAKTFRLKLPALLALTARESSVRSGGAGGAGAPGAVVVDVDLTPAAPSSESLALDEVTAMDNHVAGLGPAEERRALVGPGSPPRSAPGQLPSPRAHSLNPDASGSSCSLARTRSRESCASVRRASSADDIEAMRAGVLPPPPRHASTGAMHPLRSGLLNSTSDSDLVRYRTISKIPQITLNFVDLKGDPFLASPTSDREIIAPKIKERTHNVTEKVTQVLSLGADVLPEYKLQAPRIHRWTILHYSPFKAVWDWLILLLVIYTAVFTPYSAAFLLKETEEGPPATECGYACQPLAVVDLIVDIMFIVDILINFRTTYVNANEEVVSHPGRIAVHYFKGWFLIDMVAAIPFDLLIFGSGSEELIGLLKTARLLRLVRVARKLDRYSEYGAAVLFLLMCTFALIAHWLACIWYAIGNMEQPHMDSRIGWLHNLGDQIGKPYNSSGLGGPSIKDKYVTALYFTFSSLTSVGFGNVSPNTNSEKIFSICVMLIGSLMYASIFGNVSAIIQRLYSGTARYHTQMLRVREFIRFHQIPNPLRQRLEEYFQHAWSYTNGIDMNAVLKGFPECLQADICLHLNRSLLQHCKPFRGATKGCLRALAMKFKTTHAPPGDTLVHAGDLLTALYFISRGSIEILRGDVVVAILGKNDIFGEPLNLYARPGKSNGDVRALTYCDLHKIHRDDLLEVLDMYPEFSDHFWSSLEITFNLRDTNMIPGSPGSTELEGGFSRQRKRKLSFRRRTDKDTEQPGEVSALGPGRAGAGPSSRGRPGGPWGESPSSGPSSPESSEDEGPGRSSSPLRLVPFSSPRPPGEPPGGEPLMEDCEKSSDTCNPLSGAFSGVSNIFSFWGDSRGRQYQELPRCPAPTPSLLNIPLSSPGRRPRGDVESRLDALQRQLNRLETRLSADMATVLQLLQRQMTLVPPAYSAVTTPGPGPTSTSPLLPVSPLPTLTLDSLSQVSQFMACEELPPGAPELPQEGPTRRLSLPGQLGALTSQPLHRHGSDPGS

Structure (SMILES)	hERG current change (%, negative = inhibition) at 10uM [%]
Cc1nnc(-c2ccc(Cl)cc2)nc1NCCN(C)C	-38.9
COCc1nnc(NC(=O)CCCOc2ccccc2OC)s1	9.6
Cc1c(CC(=O)O)c(=O)oc2c(C)c(OCc3c(F)cccc3Cl)ccc12	5.53
COc1ccc2nc(N3C(=O)CC(Cc4cc(C)cc(C)c4)C3=O)sc2c1 (stereo not shown)	9.23
CCCC(=O)c1ccc(N2CCN(C(=O)c3cccs3)CC2)c(F)c1	-75.1
COc1nc2ccccc2nc1N1CCN(c2ccc(F)cc2)CC1	17.5
COc1ccc(OC)c(NC(=O)CSc2nnc(CNC(=O)COc3ccc(Cl)cc3)o2)c1	-60.1
O=C(Cn1nnc(-c2ccccc2Cl)n1)N1CCN(S(=O)(=O)c2ccc(Cl)cc2)CC1	-18
OC(CN1CCN(C(c2ccccc2)c2ccccc2)CC1)c1ccc(Br)cc1 (stereo not shown)	-28.8
O=C(O)CC/C(=N\NC(=O)CNC(=O)c1ccc(F)cc1)c1ccccc1	9.42
COc1ccccc1/C=C/C=N/N1CCN(Cc2ccccc2)CC1	-8.94
Cc1nc2ncnn2c(Nc2ccc3c(c2)OCO3)c1Cc1ccccc1	-55.1
O=c1[nH]c2ccc(Cl)cc2c(-c2ccccc2)c1N1CCN(c2ccccn2)CC1	6.61
C=CCn1c(SCn2nnc3ccccc3c2=O)nnc1-c1ccc(F)cc1	-28.9
N#Cc1ccc(CN2CCN(CC(=O)NCCc3ccc(Cl)cc3Cl)CC2)cc1	-68.8
COc1ccc(CCNC(=O)COC(=O)C2CCCCC2)cc1	7.11
Cc1ccc(C2CN(c3ccccc3)CC2C(=O)c2ccc(F)cc2)cc1 (stereo not shown)	-17
O=C(c1ccc(-n2cnnn2)cc1)N1CCCCC1	-24.1
CCOC(=O)c1c(NC(=O)c2cccc(N3C(=O)CCC3=O)c2)sc2c1CCN(CC)C2.Cl	-31.5
O=C(O)C(=O)O.O=S(=O)(c1ccc(Cl)cc1)N(CCCN1CCOCC1)Cc1cccs1	-63.7
COc1ccc(CC(=O)Nc2sc3c(c2C(N)=O)CCCC3)cc1	-1.39
Cc1c(C(=O)NCCN2CCOCC2)sc2nc(-c3ccc(F)cc3)cn12	-23.6

Structure (SMILES)	hERG current change (%, negative = inhibition) at 10uM [%]
Cc1c(C(=O)NCCSCc2ccco2)cccc1[N+](=O)[O-]	-5.94
COc1ccccc1C(=O)COC(=O)c1ccccc1OCC(=O)Nc1ccc(SC(F)F)cc1	12.6
Cc1cc(C)cc(NC(=O)CSc2nc3c(oc4ccccc43)c(=O)n2-c2ccccc2)c1	-11.1
CC1CN(C)C(C)C/C1=N\Oc1ccc([N+](=O)[O-])cc1.Cl (stereo not shown)	-78.6
O=C(NCCc1cccc(F)c1)C1CCCN(c2nc3ccccc3s2)C1 (stereo not shown)	7.76
CCN(CC(=O)Nc1ccc2c(c1)OCO2)CC(=O)Nc1ccccc1C(F)(F)F	-14.4
CCN1CCN(C2=NC(=O)/C(=C/c3ccc(C)o3)S2)CC1	-20.9
O=S(=O)(c1ccc(F)cc1)N1CCN(c2ccccc2)CC1	-6.53
O=C1CC(c2ccc(F)cc2)CC(O)=C1C=NCCN1CCNCC1 (stereo not shown)	6.09
COc1ccc(C(C)NC(=O)c2ccc(Cl)cc2)cc1OC (stereo not shown)	0.0898
CSc1ncccc1C(=O)Nc1ccc(C)cn1	0.536
COc1ccc(OC)c(NC(=O)C23CC4CC(C2)CC(n2cnc(Br)n2)(C4)C3)c1	-41.2
Cn1c(=NCC(O)COc2ccccc2)sc2ccccc21 (stereo not shown)	-42.7
CCN(CC)C(=O)c1c2c(nc3ccccc13)-c1ccccc1CC2	-12.6
CC(OC(=O)Cc1c[nH]c2ccccc12)C(=O)Nc1ccccc1F (stereo not shown)	-11.7
CCOC(=O)C1CCCN(Cc2ccc(OC)cc2OC)C1 (stereo not shown)	-52.7
CC(=O)N(c1ccccc1)c1nc(C)cc(C)c1C#N	12.1
Cc1cc(C)cc(NC(=O)c2cnn(-c3ccccc3)c2C2CCNCC2)c1.Cl	-19.7
Cc1ccc(S(=O)(=O)Nc2cccc3cccnc23)cc1	-12.1
Cc1ccc(NC(=O)NCCN2CCCCC2)cc1Cl	-51.7
CC(Oc1ccc(F)cc1)C(=O)Nc1cc(S(=O)(=O)N2CCOCC2)ccc1N1CCN(C)CC1 (stereo not shown)	-29.9
